What follows are compounds tested on T1, TRKC. Conditions: Compound Concentration (nM):1000.
T1 construct: gene NTRK3
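Note: KINOMEscan scanMAX binding as percent activity remaining versus control; lower means stronger binding.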

Row | SMILES | Percent Control [%]
1 | CN1CCN(C(=O)c2ccc(NC(=O)Nc3ccc(N(C)c4ccnc(Nc5ccc(CS(C)(=O)=O)cc5)n4)cc3)cc2)CC1.Cl [GW830263A] | 2
2 | COc1cc2ncnc(Nc3ccc4c(cnn4Cc4ccccc4)c3)c2cc1OC.Cl [GW282449A] | 100
3 | CC1=C(C(=O)Nc2ccc3[nH]ncc3c2)C(c2ccc3ccccc3c2)CC(=O)N1 (stereo not drawn) [GSK270822A] | 63
4 | O=C(Nc1n[nH]c2nc(-c3ccc(O)cc3)c(Br)cc12)C1CC1 [SB-725317] | 100
5 | CCS(=O)(=O)c1ccc(OC)c(Nc2ncc(-c3cccc(F)c3)o2)c1 [GW621970X] | 48
6 | COc1ccc2cc(-c3c(-c4ccncc4)nc(-c4ccc(S(C)(=O)=O)cc4C)n3C)ccc2c1 [SB-633825] | 60
7 | COc1ccccc1-c1cc(/C=C2\C(=O)Nc3ncc(Br)cc32)cc(Br)c1O [GW442130X] | 44
8 | CN(C)c1cc2c(Nc3ccc4c(cnn4Cc4ccccc4)c3)ncnc2cn1 [GW282974X] | 93
9 | COc1ccc2[nH]c3c4[nH]c5ccc(OC)cc5c4c4c(c3c2c1)C(=O)NC4=O [GW296115X] | 47
10 | COc1cccc(-n2ncc3c(N/N=C/c4ccncc4)ncnc32)c1 [GW784752X] | 85
11 | CC1=C(C(=O)Nc2ccc3[nH]ncc3c2)C(c2ccc(Cl)c(Cl)c2)CC(=O)N1 (stereo not drawn) [GSK299115A] | 68
12 | NS(=O)(=O)c1ccc(N/N=C2\C(=O)Nc3ccc(Cl)cc32)cc1 [GW280670X] | 89
13 | COc1cccc(-c2c[nH]c3c(N/N=C/c4ccncc4)ncnc23)c1 [GW814408X] | 100
14 | COC(=O)Nc1nc2ccc(Oc3ccc(NC(=O)Nc4cc(C(F)(F)F)ccc4F)cc3)cc2s1.Cl [GW693917A] | 4.5
15 | COc1ccc2c(-c3ccnc(Nc4cccc(OC(F)(F)F)c4)n3)cnn2n1 [GW810372X] | 91
16 | NS(=O)(=O)c1ccc(N/N=C2\C(=O)Nc3ccc(-c4cnco4)cc32)cc1 [GW276655] | 38
17 | Cl.c1ccc(Cc2nc3ccc(Nc4ncnc5ccccc45)cc3[nH]2)cc1 [GR269666A] | 100

Row | SMILES | Percent Control [%]
18 | C/C(Nc1ccc(S(N)(=O)=O)cc1)=C1/C(=O)Nc2ccccc21 [GW335962X] | 42
19 | COc1cc(N2CCN(C(C)C)CC2)ccc1Nc1nc(Nc2ccc(F)cc2C(=O)NC[C@@H](O)CO)c2cc[nH]c2n1 [GSK1392956A] | 89
20 | Nc1ncnc2occ(-c3ccc(NC(=O)Nc4cc(C(F)(F)F)ccc4F)cc3)c12 [GW770249X] | 0.1
21 | CC(C)COC(=O)c1ccc2c(c1)/C(=C/Nc1ccc(S(N)(=O)=O)cc1)C(=O)N2 [GW416981X] | 59
22 | Cl.O=C(Nc1ccc(Oc2ccc3[nH]c(NC(=O)c4ccccc4)nc3c2)cc1)Nc1cc(C(F)(F)F)ccc1F [GW709042A] | 29
23 | CCc1ccc(Oc2nccc(-c3c(-c4ccc(F)cc4)ncn3C3CCNCC3)n2)cc1 [SB-242719] | 98
24 | COc1cc(C)c(N(C)C(=O)CN(C)C)cc1Nc1nc(Nc2cccc(F)c2C(N)=O)c2cc[nH]c2n1 [GSK2219385] | 100
25 | NS(=O)(=O)c1ccc(Nc2ncc(-c3ccccc3)o2)cc1 [GW572399X] | 78
26 | CCS(=O)(=O)c1ccc(OC)c(Nc2ncc(-c3cccc(OC)c3)o2)c1 [GW580509X] | 67
27 | C[C@@H](Oc1cc(-n2cnc3ccc(OC4CCN(C)CC4)cc32)sc1C(N)=O)c1ccccc1Cl [GSK579289A] | 91
28 | COc1cc2ncn(-c3cc(O[C@H](C)c4ccccc4Cl)c(C(N)=O)s3)c2cc1OC [GSK237701A] | 59
29 | O=C1Nc2ccc(C(=O)c3ccco3)cc2C1=Cc1cc(Cl)c(O)c(Cl)c1 [GW406108X] | 61
30 | Cc1cc(O)cc(C)c1/C=C/c1cncc(C(N)=O)c1 [GW435821X] | 100
31 | COc1cc(/C=N/Nc2ncnc3[nH]ncc23)ccc1O [GW578748X] | 88
32 | COc1cc(C=NNc2ncnc3c2cnn3-c2ccccc2)ccc1O [GW513184X] | 99
33 | NS(=O)(=O)c1ccc(N/N=C2\C(=O)Nc3ccc(C(=O)NCCc4c[nH]cn4)cc32)cc1 [GW300660X] | 57

— publication PMC7826789 (International Journal of Molecular Sciences, 2021)
